# In article PMC4336329 (PLoS ONE, 2015):
# The whole screen tested about 310,000 compounds, of which about 14,000 (4.5%) showed an effect of 50% or more. The effect is printed as a negative number. For the sample, strong results were picked, then their nearest neighbours and some compounds at random.
# Target: human ether-à-go-go-related gene (hERG) potassium channel (human, UniProt Q12809)
# Experiment: primary screen, population patch clamp on CHO cells stably expressing hERG; higher = less effect of the substance
# 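Note: peak tail current of the secondary pulse compared with the same well before compound.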
# Chain of human ether-à-go-go-related gene (hERG) potassium channel (Q12809 whole entry, looked up): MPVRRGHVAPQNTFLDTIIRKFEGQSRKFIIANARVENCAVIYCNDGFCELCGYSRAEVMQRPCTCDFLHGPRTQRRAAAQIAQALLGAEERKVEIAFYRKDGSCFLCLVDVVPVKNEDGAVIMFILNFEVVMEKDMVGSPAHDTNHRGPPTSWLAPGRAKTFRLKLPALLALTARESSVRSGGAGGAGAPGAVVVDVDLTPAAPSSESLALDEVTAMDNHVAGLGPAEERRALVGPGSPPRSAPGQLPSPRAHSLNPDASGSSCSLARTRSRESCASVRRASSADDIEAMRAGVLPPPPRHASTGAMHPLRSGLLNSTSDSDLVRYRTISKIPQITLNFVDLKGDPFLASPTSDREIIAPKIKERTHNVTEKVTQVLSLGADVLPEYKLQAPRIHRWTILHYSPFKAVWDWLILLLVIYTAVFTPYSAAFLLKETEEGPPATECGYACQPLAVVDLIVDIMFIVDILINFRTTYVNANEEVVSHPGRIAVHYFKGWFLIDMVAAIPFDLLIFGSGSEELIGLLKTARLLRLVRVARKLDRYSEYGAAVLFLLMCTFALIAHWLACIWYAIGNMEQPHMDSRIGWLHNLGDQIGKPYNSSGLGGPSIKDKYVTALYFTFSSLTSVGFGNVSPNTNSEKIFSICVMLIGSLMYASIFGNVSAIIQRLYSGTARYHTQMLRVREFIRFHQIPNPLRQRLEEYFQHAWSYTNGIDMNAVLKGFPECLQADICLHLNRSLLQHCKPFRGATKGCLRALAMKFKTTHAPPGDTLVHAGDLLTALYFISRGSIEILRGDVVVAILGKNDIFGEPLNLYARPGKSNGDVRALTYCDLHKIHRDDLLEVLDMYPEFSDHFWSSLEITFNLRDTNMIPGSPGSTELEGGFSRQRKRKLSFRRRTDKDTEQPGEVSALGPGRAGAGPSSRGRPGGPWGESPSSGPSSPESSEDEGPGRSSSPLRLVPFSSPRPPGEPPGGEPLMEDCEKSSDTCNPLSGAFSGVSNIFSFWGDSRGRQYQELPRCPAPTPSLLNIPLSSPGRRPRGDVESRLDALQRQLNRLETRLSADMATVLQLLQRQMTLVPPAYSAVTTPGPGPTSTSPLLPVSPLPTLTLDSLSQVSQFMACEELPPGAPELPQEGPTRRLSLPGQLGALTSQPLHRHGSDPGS
row,Compound,"hERG current change (%, negative = inhibition) at 10uM"
1,CCCCC(=O)Nc1cccc(NC(=O)c2ccc3c(c2)OCO3)c1,6.43%
2,CC(C)(C)NC(=O)CSC(=Nc1ccccc1F)NC#N,-0.709%
3,Cc1ccc(OCC(=O)Nc2ccc(C(=O)O)cc2NC(=O)COc2ccc(C)c(C)c2)cc1C,6.5%
4,COc1ccc(C2CC(c3cccs3)=NN2C(=O)CSc2nnc(N)s2)cc1OC (centres unmarked),-4.6%
5,Cc1ccc(Cc2nnc3n(-c4cccc(C)c4)nc(C(=O)c4ccccc4)n3c2=O)cc1,-3.85%
6,CCN(CC)S(=O)(=O)c1ccc(Cl)c(C(=O)NCc2ccccc2Cl)c1,-24.7%
7,CCN(CC)S(=O)(=O)c1ccc(OC)c(NC(=O)CCS(=O)(=O)Cc2ccccc2)c1,-28%
8,COc1ccccc1OCC(=O)Nc1cccc(S(=O)(=O)NC2=NCCCCC2)c1,-4.65%
9,Cc1cc(F)ccc1NC(=O)CCCN(C)S(=O)(=O)c1ccc(F)cc1,-5.3%
10,COc1cccc(CNC(=O)CCC2CCCN(C(=O)c3cc4ccccc4o3)C2)c1 (centres unmarked),-47.7%
11,Cc1nc(Nc2ccc(C(=O)O)cc2)sc1-c1ccccc1,-76.5%
12,CCOCCCn1c(=N)c(C(N)=S)cc2c(=O)n3cccc(C)c3nc21,-82.6%
13,CSc1cccc(CN2CCN(Cc3ccc(F)c(F)c3)C(CCO)C2)c1 (centres unmarked),-69.5%
14,COc1cccc(OC)c1C(=O)Nc1ccc(N2CCCC2)cc1,7.52%
15,O=c1[nH]c(C2CCN(S(=O)(=O)c3ccc(C(F)(F)F)cc3)CC2)nc2c1nnn2Cc1ccccc1,8.98%
16,O=C(CCC(=O)N1CCN(c2ccc(O)cc2)CC1)c1cccs1,-3.11%
17,O=C(NNC(=O)c1nn(-c2ccc(F)cc2)ccc1=O)c1ccccc1Cl,-5%
18,CCN(CC)S(=O)(=O)c1ccc(C)c(NC(=O)Cn2cnc3cc([N+](=O)[O-])ccc3c2=O)c1,-55.7%
19,O=C(O)C1C(=O)NCC1c1ccccc1 (centres unmarked),10.6%
20,COC(=O)c1[nH]c2cccc(OC)c2c1NC(=O)C(C)N1CCC(C)CC1 (centres unmarked),-21.6%
21,O=C(/C=C/c1c(Cl)cccc1Cl)N1CCN(c2ncccn2)CC1,-72.7%

row,Compound,"hERG current change (%, negative = inhibition) at 10uM"
1,O=C1CC[C@H](O)CCN1[C@H](CSc1ccc(Br)cc1)Cc1ccccc1,-24.3%
2,Cc1ccc(NC(=O)CN(C)Cc2ccc(F)cc2)c([N+](=O)[O-])c1,-17.8%
3,COc1ccc(/C=C(\C#N)C(=O)NC(C)c2ccccc2)cc1O (centres unmarked),-24.2%
4,COc1ccc2c(c1)NC(c1ccc(N(C)C)cc1)c1cccn1-2 (centres unmarked),12.5%
5,CC1CCN(CCCCOc2ccccc2[N+](=O)[O-])CC1.O=C(O)C(=O)O,-26.3%
6,O=C(O)CN(c1ccccn1)S(=O)(=O)c1ccccc1,-8.38%
7,Cc1ccccc1-c1nc(CN2CCCC(C(=O)NCc3cccnc3)C2)c(C)o1 (centres unmarked),-64%
8,Cc1cc(N2CCN(S(=O)(=O)c3ccc(Br)cc3)CC2)n2ncnc2n1,-76.9%
9,COc1ccc(CC(=O)NCc2ccc(F)cc2)cc1S(=O)(=O)N1CCOCC1,-8.29%
10,CC(C)Oc1cccc(C(=O)NC(=S)Nc2ccccc2)c1,-7.26%
11,O=C(c1ccccc1)N1CCN(c2ncccn2)CC1,17.6%
12,CCN1CCN(C(c2cccs2)C(C)NC(=S)Nc2cc(C)ccc2C)CC1 (centres unmarked),-68.5%
13,O=C1CSC(c2ccccn2)N1c1ccc(F)cc1F (centres unmarked),-0.569%
14,CCC(C(=O)Nc1ccc(C(C)C)cc1)c1ccccc1 (centres unmarked),11.8%
15,Cc1nc(N2CCN(Cc3ccc(Cl)cc3)CC2)c2oc3ccccc3c2n1,-19.3%
16,COc1cccc(NC(=O)[C@H](CC(C)C)NC(=O)[C@@H]2Cc3ccccc3CN2)c1,-16%
17,CC(C)c1ccc(/C=C2\SC(N3CCCC3)=NC2=O)cc1,-37.1%
18,CCN(CC(=O)NCc1ccc(F)cc1)C(=O)COc1ccc(C)c(C)c1,-53.6%
19,C/C(CC(=O)NC(C)C)=N\NC(=O)C(c1ccccc1)c1ccccc1,9.95%
20,C/C(=C1/SC(N2CCOCC2)=NC1=O)c1ccc(Br)cc1,14.8%
